PRMT1 inh: PRMT1 methyltransferase inhibitors, primary screen, biochemical, fluorescence polarization | Protein arginine N-methyltransferase 1 (Homo sapiens), Q99873 | recombinant PRMT1, activity-based probe fluorescence polarization | inhibition, % at 2.79 µM | hit rate 1.3% among 370,000 | AID 652257, 2013;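 active = inhibition above about 21% made by adding two undisclosed values, limit read from the data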
Target sequence (Q99873 whole entry, looked up): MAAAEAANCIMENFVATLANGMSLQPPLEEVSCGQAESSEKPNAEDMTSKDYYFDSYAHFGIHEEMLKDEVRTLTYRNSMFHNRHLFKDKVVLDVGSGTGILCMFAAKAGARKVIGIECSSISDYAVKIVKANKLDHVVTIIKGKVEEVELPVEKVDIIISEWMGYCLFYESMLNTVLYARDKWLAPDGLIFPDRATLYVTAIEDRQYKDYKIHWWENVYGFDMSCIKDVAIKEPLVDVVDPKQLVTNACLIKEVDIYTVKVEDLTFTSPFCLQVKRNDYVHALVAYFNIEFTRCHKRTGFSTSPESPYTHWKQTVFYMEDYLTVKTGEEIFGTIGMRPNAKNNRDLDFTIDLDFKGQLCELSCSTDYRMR
UHRF1 MBD2 ctr: UHRF1 methylated DNA binding inhibitors, primary screen, counter-screen for MBD2 inhibitor project, biochemical, TR-FRET, human UHRF1, single concentration. E3 ubiquitin-protein ligase UHRF1 (Homo sapiens), Q96T88. inhibition, % at 4.4 µM. UHRF1 binding to methylated oligo. hit rate 0.75% among 370,000; in the data active = inhibition above about 21%;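 also: UHRF1 SRA domain binding a hemimethylated CpG hairpin DNA probe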
LEDGF integ inh: blockers of LEDGF/p75-dependent integrase strand transfer – biochemical, TR-FRET, high throughput, primary screen. inhibition, % at 3.7 µM. TR-FRET IN-LEDGF/p75 DNA integration, Eu/Cy5. AID 743269, 2014. hit rate 0.64% among 370,000. HIV-1 integrase (with human LEDGF/p75);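 active = inhibition above the screen-wide mean plus 3 SD, cut at about 13% in these data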;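 also: signal is the Cy5 over europium emission ratio at 671 and 618 nm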
MBD2 DNA inh: inhibitors of MBD2 binding to methylated DNA, primary screen, biochemical, TR-FRET, DNA-binding domain, human; Methyl-CpG-binding domain protein 2 (Homo sapiens), Q9UBB5; MBD2 binding to methylated oligonucleotide; inhibition, % at 4.4 µM; hit rate 0.31% among 370,000; in the data active = inhibition above about 13%
PRMT1 inh conf: PRMT1 methyltransferase inhibitors, confirmation, biochemical, fluorescence polarization, triplicate | inhibition, % at 2.79 µM | recombinant His-PRMT1, activity-based probe fluorescence polarization | AID 687036, 2013 | hit rate 42% among 3,300 | shares compounds with PRMT1 inh;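 active = mean inhibition across replicates above the hit cutoff derived for the earlier primary screen, cut at about 22% in these data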
Of the large screens only hits and unclear results are named; the others gave an inactive call (follow-up assays come after a bar, where shown). Most compounds without a hit are left out; they make up all but 2.5% or so of the library.

Cc1cc(C)c2ccc(=S)[nH]c2n1	PRMT1 inh 38 | PRMT1 inh conf inactive
Cc1cccc(NC(=O)CSc2nc(NS(=O)(=O)c3ccccc3)cc(=O)[nH]2)c1	none
CC(C)(C)c1ccc(NC(=O)COC(=O)c2ccc3ncsc3c2)cc1	none
Cc1cccc(NC(=O)CNC(=O)CCNC(=O)c2ccc(C(C)(C)C)cc2)c1C	none
Cc1ccnc(NS(=O)(=O)c2ccc(NC(=O)c3cccc(Cl)c3)cc2)n1	none
CCOC(=O)CNC(c1ccccc1)c1cc(Br)ccc1NC(=O)CCN1CCOCC1 (stereo not given)	PRMT1 inh 36.6 | PRMT1 inh conf inactive
COc1cccc(Cn2cnc(-c3ccccc3OC)c2-c2ccco2)c1	PRMT1 inh 31.9 | PRMT1 inh conf inactive
CCOC(=O)C1=C(C)N=c2s/c(=C\c3cc(OC)c(OC)c(OC)c3)c(=O)n2C1/C=C/c1ccccc1 (stereo not given)	none
O=C(Cc1cccc2ccccc12)NN=Cc1ccc2c(c1)CCC2	none
O=C(CCc1nnc(CCCCc2ccccc2)o1)NCCC1CCCCO1 (stereo not given)	none
O=Cc1c[nH]c2cccc(OCc3ccccc3)c12	none
CC(C)C(=O)NCc1cc(-c2ccccc2)no1	none
Oc1ccc(Cl)cc1C=Nc1ccc2c3c(cccc13)CC2	PRMT1 inh 39 | PRMT1 inh conf inactive
O=C(CN1C(=O)/C(=C/c2ccccc2)SC1=S)N1CCN(CCc2ccccn2)CC1	none
CC(=O)OCC1=C(C(=O)O)N2C(=O)C(NC(=O)c3ccc(COc4ccc(Cl)cc4)o3)C2SC1 (stereo not given)	PRMT1 inh 36 | PRMT1 inh conf inactive
O=C(CNC(=O)c1ccco1)OCC(=O)c1ccc([N+](=O)[O-])cc1	PRMT1 inh 47.0 | PRMT1 inh conf 41.9
CCCC(=O)NCc1ccc2c(c1)cc(C)n2C	none
C=CCOc1ccc(C(=O)Nc2ccccc2C(=O)NCc2cccnc2)cc1	none
Cc1cccc(C)c1NC(=O)COC(=O)c1c2c(nc3ccccc13)/C(=C\c1ccc3c(c1)OCO3)CCC2	PRMT1 inh 145.3 | PRMT1 inh conf inactive
COc1ccc(C(=O)NCc2ccccc2OC)cc1	none
CC(C)(C)c1ccc(-c2c(C(=O)O)c(C(=O)O)c3n2CSC3)cc1	none
CCN(C(=O)c1ccc(NC(=O)Cc2ccccc2)cc1)c1ccccc1	none
O=C1C=C(c2ccc(Cl)c(C(F)(F)F)c2)C[C@@H](c2ccc(Cl)cc2)C1	none
O=C(CC1SC(=O)N(c2ccccc2)C1=O)Nc1ccccc1 (stereo not given)	PRMT1 inh 81.0 | PRMT1 inh conf 93.2
CCCC1CCC2(CCCN2CCOC(=S)Nc2cccc(Cl)c2)CC1 (stereo not given)	PRMT1 inh 32 | PRMT1 inh conf 30
O=C(CN1CC[n+]2c(-c3cccs3)csc21)c1ccc(Br)cc1	PRMT1 inh 25 | PRMT1 inh conf 42
Cc1ccc(OCCOc2ccc(Cl)cc2Cl)c(Br)n1	none
COc1ccccc1N1CCN(C2CC(=O)N(c3cccc(Br)c3)C2=O)CC1 (stereo not given)	none
Cc1cccc(C(=O)Nc2cccc(Br)c2)c1[N+](=O)[O-]	none
Cc1ccc(-c2ccc(CCC(=O)O)o2)cc1	PRMT1 inh 40 | PRMT1 inh conf 40
O=C(O)C1C2C=CC(O2)C1C(=O)NCc1ccccc1Br (stereo not given)	PRMT1 inh 30.1 | PRMT1 inh conf inactive
O=[N+]([O-])c1cccc(N=Cc2sc3ccccc3c2O)c1	PRMT1 inh 40 | PRMT1 inh conf 25
O=C(COC(=O)c1cccs1)Nc1nnc(-c2ccccc2)o1	none
C[C@@H]1CN([C@H](C)CO)S(=O)(=O)c2ccc(-c3ccc(C(=O)N(C)C)cc3)cc2O[C@H]1CN(C)C(=O)Cc1ccccn1	none
NC1=NC(=O)S/C1=C\c1ccc(F)cc1	none
CC(=O)Nc1ccc(SCC(=O)NCC2(N3CCCCC3)CCCCC2)cc1	PRMT1 inh 40.8 | PRMT1 inh conf 37.1
Fc1cc(F)c(C2SCCN2C(=S)Nc2cccc(C(F)(F)F)c2)c(F)c1 (stereo not given)	PRMT1 inh 77.7 | PRMT1 inh conf inactive
CC(=O)Nc1ccc(-c2noc(-c3csc([C@@H]4C[C@H](O)[C@@H](CO)O4)n3)n2)cc1	none
Nc1ccc(C(=O)N(CCO)CCO)cc1	none
CC1=C(C(=O)N(C(C)C)C(C)C)CC(CC(=O)NCCCN(C)C)C(=O)N1CCCN1CCCC1=O (stereo not given)	none
CCOc1ccc2nc3sc(C(=O)N4CCOCC4)c(N)c3cc2c1	PRMT1 inh 28 | PRMT1 inh conf inactive
COc1ccc(C2=NN(C(=O)COC(=O)c3ccc(S(C)(=O)=O)c([N+](=O)[O-])c3)C(c3ccco3)C2)cc1 (stereo not given)	PRMT1 inh 41 | PRMT1 inh conf inactive
Cc1ccc(C(=O)NC(=S)N(C)C2CCCCC2)cc1Br	none
COC(=O)c1c(N)sc(C(=O)NCCc2ccccc2)c1C	PRMT1 inh 25.5 | PRMT1 inh conf 29.5
COc1cccc(/C=C2\SC(=O)N(CCC(=O)N3CCC(C(=O)O)CC3)C2=O)c1	PRMT1 inh 30.4 | PRMT1 inh conf inactive
O=[N+]([O-])c1ccc(N=Cc2sc3ccccc3c2O)cc1	PRMT1 inh 49 | PRMT1 inh conf inactive
CN(C)c1cccc(Nc2ccc(-c3ccc(OC(F)(F)F)cc3)cn2)c1	none
COCCn1c(SCCN2CCOCC2)nc2c1c(=O)[nH]c(=O)n2C	PRMT1 inh 38 | PRMT1 inh conf 40
Cc1ccsc1/C=N/NC(=O)c1nnn(-c2nonc2N)c1CSc1ccccc1	none
COC(=O)c1cc(N2CCN(C)CC2)nc2ccccc12	PRMT1 inh 83 | PRMT1 inh conf inactive
CCC(=O)N1CCCC1(C)C(=O)Nc1ccc2scnc2c1 (stereo not given)	none
Cc1ccc(-c2ccc(/C=C3/NC(=O)NC3=O)o2)cc1[N+](=O)[O-]	none
c1ccc2[nH]c(CCCc3nc4ccccc4[nH]3)nc2c1	none
CCN1C(=O)[C@@H]2[C@@H]3CN(S(=O)(=O)c4ccc(C)cc4)[C@@H](c4ccccc4F)[C@@H]3C(=O)C[C@@H]2C1=O	none
CCOC(=O)c1c[nH]n2c(=S)ncnc12	none
Cc1ccc(NC(=O)Cn2sc3nc(C)cc(C)c3c2=O)c(Cl)c1	PRMT1 inh 79 | PRMT1 inh conf 88
Cc1ccc(/C=N/N2CCN(Cc3cccc4ccccc34)CC2)o1	PRMT1 inh 26 | PRMT1 inh conf inactive
N#C/C(=C/c1ccc(O)c(O)c1)c1nc2ccccc2[nH]1	PRMT1 inh 42 | PRMT1 inh conf 37
COc1ccc(OC)c(-n2c(=S)[nH]c3c(sc(=S)n3-c3ccccc3)c2=O)c1	PRMT1 inh 65 | PRMT1 inh conf inactive
CCC(C)(C)NC(=O)C(c1ccc(OC)cc1)N(C(=O)CCC(=O)Nc1cc(C)on1)c1ccc2c(c1)OCCO2 (stereo not given)	none

Bioassay records as filed in PubChem BioAssay.
